# Molecular target: Protein kinase C alpha type (Homo sapiens) (UniProt P17252)
# Conditions: at 0.1 µM
# 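Also: each value is the mean percent inhibition of PKC-alpha kinase activity.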
row,Structure (SMILES),inhibition
1,Nc1nc(-c2ccc3c(c2)C(=Cc2cc(Br)c(O)c(Br)c2)C(=O)N3)cs1,-0.01%
2,COc1ccc(-c2ccncc2)cc1C(N)=O,1.07%
3,CC1=C(C(=O)Nc2ccc3[nH]ncc3c2)C(c2ccc(Cl)c(Cl)c2)CC(=O)N1 (stereo not given),0.41%
4,Fc1cccc(COc2ccc(Nc3ncnc4sc(-c5cccs5)cc34)cc2Cl)c1,-0.17%
5,CN1CCC(C(=O)Nc2n[nH]c3nnc(-c4ccccc4)cc23)CC1,0.67%
6,Cc1nn(C)c2cc(N(C)c3ccnc(Nc4cccc(S(N)(=O)=O)c4)n3)ccc12,1%
7,COC(=O)Nc1nc2cc(Oc3ccc(NC(=O)Nc4cccc(C(=O)O)c4)cc3)ccc2[nH]1,-3.01%
8,CS(=O)(=O)CCNCc1nc(-c2ccc3ncnc(Nc4ccc(F)c(Cl)c4)c3c2)cs1,0.29%
9,CS(=O)(=O)CCNCc1ccc(-c2ccc3ncnc(Nc4ccc(OCc5ccccc5)c(Cl)c4)c3c2)o1,0.09%
10,COC(=O)Nc1nc2cc(Oc3cccc(NC(=O)Nc4cc(C(F)(F)F)ccc4F)c3)ccc2[nH]1,0.42%
